Structures are written as SMILES. About 83,000 compounds went through this panel and 20% of them were active in at least one assay; those are over-represented in the sample as a whole.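 96-well plates, one dose, 48 hours. Percent growth reported; active if below 10.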 A number with no mark means an inactive call. Activity calls are given as the source filed them.

The values that follow come from PubChem BioAssay (NCI).

Among the test systems are NCI-H23 lung; NCI-H226 lung; NCI-H322M lung; HOP-62 NSCLC; NCI-H460 lung; HOP-92 NSCLC; NCI-H522 lung; A549/ATCC NSCLC; 786-0 renal; COLO 205 colon; DU-145 prostate; K-562 leukemia; MALME-3M melanoma; MDA-MB-231 breast; RXF 393 renal; SF-268 CNS; SF-295 CNS; SF-539 CNS; UACC-257 melanoma; M14 melanoma.
Holding throughout (test): NCI-60 one-dose screen, 48 h (100 = growth as untreated, 0 = no growth, -100 = all killed)
Common to all, as to settings: 10 µM unless noted

Consider `Cc1ccc(CNc2c3ccccc3nc3cc(NC(=O)CCN4CCCC4)ccc23)cc1`, for which the growth is -48.1% (active) in the experiment on NCI-H23 lung; 35% with NCI-H226 lung; 1.8% (active) in the experiment with NCI-H322M lung; 19.9% in the experiment on HOP-62 NSCLC; -64.7% (active) in the experiment on NCI-H460 lung; -0.443% (active) with HOP-92 NSCLC. For the same compound, the growth is -41.2% (active) in the experiment with NCI-H522 lung; -36.9% (active) in the experiment with A549/ATCC NSCLC; 22.3% in the experiment on 786-0 renal; -40.3% (active) in the experiment on COLO 205 colon; -67.9% (active) in the experiment with DU-145 prostate; -30.3% (active) in the experiment with K-562 leukemia. Further, the growth was -94% (active) in the experiment with MALME-3M melanoma; -7.47% (active) in the experiment with MDA-MB-231 breast; 1.55% (active) in the experiment with RXF 393 renal; 15.1% in the experiment on SF-268 CNS; 36.7% with SF-295 CNS; 16.7% with SF-539 CNS. For the same compound, the growth in the experiment with UACC-257 melanoma was 24.1%; in the experiment on M14 melanoma, -88% (active).
As for `c1ccc2cc(Cn3c(-c4cccc5ccccc45)[n+](Cc4ccc5ccccc5c4)c4c5ccccc5c5ccccc5c43)ccc2c1`, the growth with NCI-H23 lung is -60.8% (active); in the experiment with NCI-H226 lung, -66% (active); with NCI-H322M lung, -25% (active); in the experiment with HOP-62 NSCLC, -85.1% (active); with NCI-H460 lung, -71.7% (active); in the experiment with HOP-92 NSCLC, -52.3% (active). The growth in the experiment with NCI-H522 lung was -64.2% (active); in the experiment on A549/ATCC NSCLC it was -71.7% (active); with 786-0 renal, -70% (active); in the experiment with COLO 205 colon, -84.9% (active); with DU-145 prostate, -96.5% (active); with K-562 leukemia, -35.2% (active). Besides, the growth in the experiment with MALME-3M melanoma is -82.6% (active); in the experiment on MDA-MB-231 breast, -72.9% (active); in the experiment with RXF 393 renal it was -90.6% (active); in the experiment with SF-268 CNS it was -38.2% (active); with SF-295 CNS, -83.9% (active); in the experiment on SF-539 CNS, -92.5% (active). Also, the growth in the experiment with UACC-257 melanoma is -67.2% (active); in the experiment with M14 melanoma, -63.5% (active).
Turning to `COc1ccc(C(=O)c2cc(C)c(OC)c(C)c2)c(OC)c1NC(C)=O`, the growth in the experiment on NCI-H23 lung is 29.5%; in the experiment with NCI-H226 lung, 17.4%; in the experiment on NCI-H322M lung, 42.7%; in the experiment with HOP-62 NSCLC, 20.3%; with NCI-H460 lung it was 3.32% (active); in the experiment with HOP-92 NSCLC it was 6.76% (active). Further, the growth with NCI-H522 lung is 13.4%; in the experiment on A549/ATCC NSCLC it was 18.1%; with 786-0 renal, 13.7%; with COLO 205 colon, -5.99% (active); in the experiment on DU-145 prostate, 4.21% (active); in the experiment on K-562 leukemia, 15.5%. The growth was 58.5% in the experiment with MALME-3M melanoma; 20.9% in the experiment on MDA-MB-231 breast; 10.8% in the experiment on RXF 393 renal; 37.9% in the experiment with SF-268 CNS; 13% in the experiment with SF-295 CNS; -13.7% (active) with SF-539 CNS. The growth in the experiment on UACC-257 melanoma was 66.1%; in the experiment with M14 melanoma, -8.33% (active).
Turning to `O=C(Cc1ccc(/C=C/C(=O)c2nccs2)cc1)Nc1ccccc1`, the growth with NCI-H23 lung is 97.3%; in the experiment on NCI-H226 lung, 100%; in the experiment with NCI-H322M lung it was 100%; with HOP-62 NSCLC, 103%; in the experiment with NCI-H460 lung it was 103%; in the experiment on HOP-92 NSCLC, 91.3%. Also, the growth with NCI-H522 lung is 78.5%; in the experiment on A549/ATCC NSCLC, 88.8%; with 786-0 renal, 93.8%; in the experiment with COLO 205 colon it was 122%; in the experiment with DU-145 prostate it was 105%; with K-562 leukemia, 23.3%. For the same compound, the growth in the experiment on MALME-3M melanoma was 98.4%; with MDA-MB-231 breast it was 94.8%; in the experiment with RXF 393 renal, 103%; in the experiment with SF-268 CNS, 95%; in the experiment with SF-295 CNS, 97.1%; with SF-539 CNS, 99.9%. Also, the growth in the experiment on UACC-257 melanoma was 88.6%; in the experiment with M14 melanoma, 93.1%.
Regarding `COc1ccc(-c2[nH][nH]c(=O)c2-c2nc3ccccc3s2)cc1`, the growth with NCI-H23 lung is 105%; with NCI-H226 lung, 98%; with NCI-H322M lung, 100%; in the experiment with HOP-62 NSCLC, 104%; in the experiment with NCI-H460 lung it was 105%; in the experiment on HOP-92 NSCLC, 108%. Besides, the growth is 96.3% with NCI-H522 lung; 107% in the experiment on A549/ATCC NSCLC; 100% in the experiment with 786-0 renal; 112% in the experiment on COLO 205 colon; 108% in the experiment on DU-145 prostate; 98.2% in the experiment on K-562 leukemia. Besides, the growth with MALME-3M melanoma is 110%; in the experiment on MDA-MB-231 breast, 104%; in the experiment on RXF 393 renal, 109%; in the experiment on SF-268 CNS it was 101%; in the experiment with SF-295 CNS, 107%; in the experiment on SF-539 CNS it was 108%. Further, the figures for the growth in the experiment with UACC-257 melanoma and with M14 melanoma were 106% and 107%, respectively.
Turning to `COc1cc(/C=C/c2cc(O)c(C(C)=O)c(O)c2)cc2c1O[C@]1(C)CC[C@@H](O)C(C)(C)[C@H]1C2`, the growth is 73.6% in the experiment with NCI-H23 lung; 89% with NCI-H226 lung; 76.2% in the experiment with NCI-H322M lung; 52.7% in the experiment on HOP-62 NSCLC; 76.3% with NCI-H460 lung; 95.5% in the experiment with HOP-92 NSCLC. For the same compound, the growth in the experiment on NCI-H522 lung was 79%; with A549/ATCC NSCLC, 81.4%; with 786-0 renal, 7.29% (active); with COLO 205 colon it was 94.5%; with DU-145 prostate, 74.5%; with K-562 leukemia, 31.6%. Further, the growth is 65.8% with MALME-3M melanoma; 37.6% in the experiment on MDA-MB-231 breast; -19.4% (active) in the experiment on RXF 393 renal; 55.8% in the experiment on SF-268 CNS; 8.72% (active) in the experiment with SF-295 CNS; 9.14% (active) in the experiment on SF-539 CNS. In addition, the figures for the growth with UACC-257 melanoma and with M14 melanoma were 76.4% and 51.5%, respectively.
Take `O=C1Nc2cc(-c3cccc(O)c3)ccc2/C1=C/c1ccc[nH]1`: the growth in the experiment on NCI-H23 lung was 4.68% (active); with NCI-H226 lung it was 73.9%; in the experiment on NCI-H322M lung, 21.8%; in the experiment with HOP-62 NSCLC, 14%; in the experiment on NCI-H460 lung it was 4.52% (active); in the experiment on HOP-92 NSCLC it was 30.9%. In addition, the growth with NCI-H522 lung is 3.76% (active); in the experiment with A549/ATCC NSCLC, 17.7%; with 786-0 renal, 15%; in the experiment on COLO 205 colon, 83.7%; in the experiment with DU-145 prostate it was 33.8%; in the experiment on K-562 leukemia, 5.66% (active). Besides, the growth with MALME-3M melanoma was 16.1%; in the experiment with MDA-MB-231 breast, -15.8% (active); in the experiment with RXF 393 renal, -39.8% (active); in the experiment with SF-268 CNS it was 15.4%; with SF-295 CNS it was 19.3%; with SF-539 CNS, -48.7% (active). Further, the growth in the experiment with UACC-257 melanoma is 46%; in the experiment on M14 melanoma it was 16.9%.
